The list is not random: actives were taken first. Their share in the collection is about 4.1%.
DAX1 inh-1 = inhibitors of human orphan nuclear receptor DAX1 (NR0B1) | P51843 | HEK293 Gal4-DAX1 luciferase reporter, luminescence | inhibition, % at 6.75 µM | actives 0.99% (n = 340,000);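 active = inhibition above the mean over all tested compounds plus 3 SD, cut at about 4.2% in these data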;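 also: 0% = DAX1-transfected cells with DMSO and 100% = empty-vector control cells with DMSO; inhibition shows as a rise in luminescence from relieved DAX1 repression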
Target sequence (P51843 207-470 limits assumed): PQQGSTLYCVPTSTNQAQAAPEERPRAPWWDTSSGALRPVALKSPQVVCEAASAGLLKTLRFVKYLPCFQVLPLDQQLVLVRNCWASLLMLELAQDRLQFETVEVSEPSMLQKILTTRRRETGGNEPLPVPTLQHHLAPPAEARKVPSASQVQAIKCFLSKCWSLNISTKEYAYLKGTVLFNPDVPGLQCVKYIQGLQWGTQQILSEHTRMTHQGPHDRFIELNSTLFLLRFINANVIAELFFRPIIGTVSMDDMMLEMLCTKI
hcDAF-12 act = activates DAF-12 receptor from parasite H. contortus; HEK293 hcDAF-12 lit1-tk-luc reporter, luminescence; 0% DMSO, 100% Δ7-dafachronic acid; activation, % at 6.8 µM; actives 1.4% (n = 370,000); AID 652067;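 active = activation above the mean of all tested compounds plus 3 SD, cut at about 5.5% in these data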;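 also: 100% = response to 3 µM Δ7-dafachronic acid high control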
DAX1 inh-2 = DAX1 (NR0B1) inhibition, primary screen; inhibition, % at 6.8 µM; actives 1.1% (n = 370,000); HEK293T StAR-luciferase reporter, SF-1/DAX-1 repression relief;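 active = inhibition above the mean over all tested compounds plus 3 SD, cut at about 3.6% in these data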;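 also: 0% = DAX-1 cells with DMSO and 100% = cells lacking DAX-1 with DMSO; higher inhibition means more luminescence from relief of DAX-1 repression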
hgDAF-12 ag = agonists of H. glycines DAF-12 nuclear receptor. activation, % at 6.8 µM. actives 1.8% (n = 370,000). HEK293 GAL4-hgDAF12 UAS-luciferase reporter, agonist luminescence; normalized to butyrate control;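 active = activation above a cutoff set at the mean of all screened compounds plus 3 SD, cut at about 10% in these data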;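 also: 0% = DMSO wells and 100% = sodium butyrate wells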
ssDAF12 agonist = activators of S. stercoralis DAF-12 nuclear receptor | HEK293 ssDAF-12/GRIP1 lit1-tk-luc reporter, luminescence; % of 3 µM dafachronic acid response | activation, % at 6.8 µM | actives 1% (n = 370,000) | AID 652126;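 active = activation above the mean over all tested compounds plus 3 SD, cut at about 0.9% in these data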;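 also: 0% = DMSO-only wells and 100% = 3 µM delta7-dafachronic acid wells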
Numbers without * were called inactive; x = no result given.

SMILES	DAX1 inh-1	hcDAF-12 act	DAX1 inh-2	hgDAF-12 ag	ssDAF12 agonist
Cc1cn(CCC(=O)Nc2ccccc2N2CCOCC2)c2ccccc12	6.8*	6.0*	0	6	0
O=c1c2sc(-c3ccccc3)cc2nc2n1CCCCC2	5.0*	4	3	12*	0
CCC(=O)Nc1nc2ccc(S(C)(=O)=O)cc2s1	1	-3	-1	8	-1
Cc1ccc(C23CC4CC(CC(CN)(C4)C2)C3)cc1	4.9*	2	0	0	0
CC1CCC(NC(=O)CCNC(=O)c2ccc(Br)cc2)CC1 (centres undefined)	1	2	4.3*	10	0
COCCN(CCOC)C(=O)[C@@H](Cc1ccccc1)NC(=O)[C@H]1O[C@@H](n2ccc(N)nc2=O)[C@H](O)[C@@H]1O	x	-2	0	2	-1
COc1ccc(C(=O)Nc2ccc3ccccc3c2)cc1OC	2	2	2	12*	0
O=C1Nc2c(Cl)cc(Cl)cc2C1=O	2	-1	0	-2	0
CCN(CC)S(=O)(=O)c1ccc(-c2cn3cc(Cl)ccc3n2)cc1	-1	-1	-1	5	0
O=C1c2cccc(NCCCNCCO)c2C(=O)c2cccc(NCCCNCCO)c21	0	4	-2	5	1.0*
CCCCN(C(=O)CCN1C(=O)C2CC=CCC2C1=O)c1c(N)n(CCCC)c(=O)[nH]c1=O (centres undefined)	4.3*	-1	0	2	-1
COc1ccc(C2(CNS(=O)(=O)c3ccc(C)cc3)CCOCC2)cc1	2	0	0	-2	-1
N#C/C(=C/c1ccc(N2CCCCC2)o1)C(=O)Nc1ccc(Cl)cc1	0	-1	1	11*	-2
COc1ccc(NC(=O)COC(=O)CC2CCCC2)cc1	0	-1	-1	3	1.2*
Fc1cccc(C2NN=C(c3ccccc3)S2)c1 (centres undefined)	3	10*	4.5*	28*	2.3*
Cc1ccc(OCCNC(=O)C2CC(=O)N(Cc3ccccc3)C2)cc1 (centres undefined)	-1	0	-1	-2	-1
CN(C)S(=O)(=O)c1ccc(NC(=O)C2CC3C=CC2C3)cc1 (centres undefined)	1	1	-1	0	0
Fc1ccccc1CSc1nc2ccccc2[nH]1	0	5	3	12*	0
CCOC(=O)C1=C[C@@H](C(C)(C)C)N(S(=O)(=O)c2ccc([N+](=O)[O-])cc2)[C@H]1c1ccccc1	x	-3	-3	-1	-1
COc1ccc(NC(=O)c2ccccc2F)cc1Cl	1	3	2	11*	0
COCCN(Cc1ccc(C)cc1)C(=O)[C@@H](Cc1ccccc1)NC(=O)[C@H]1O[C@@H](n2ccc(=O)[nH]c2=O)[C@H](O)[C@@H]1O	x	-1	0	0	-1
Cn1cccc1C(=O)NC1CCCCCC1	0	4	4.4*	9	0
Cc1ccc2nc(-c3ccccc3)cn2c1	-6	-2	-1	-7	-2
COc1ccc(C(=O)Nc2ccc(S(=O)(=O)Nc3cc(C)nc(C)n3)cc2)cc1OC	1	-2	3	0	-2
CC[n+]1ccc(/C=C2\Sc3ccccc3N2CCCS(=O)(=O)[O-])c2ccccc21	0	4	0	-1	1.2*
SMILES	DAX1 inh-1	hcDAF-12 act	DAX1 inh-2	hgDAF-12 ag	ssDAF12 agonist
CC(=O)Nc1nc(COc2ccccc2)cs1	1	2	2	13*	-1
COc1ccc(NC(=O)O/N=C/c2ccc(Br)cc2)cc1	2	0	0	6	-1
O=C(COn1nnc2ccc(C(F)(F)F)cc21)Nc1c(Cl)cccc1Cl	-2	0	1	-2	15*
Cc1[nH]c2ccccc2c1CC(=O)Nc1ccc(N(C)c2cccnc2)c(-c2ccc(F)c(F)c2)c1	x	3	-2	6	0
C=CCO[C@H]1CN(C(=O)OC)[C@@H](c2ccccc2Br)C[C@H]1OCC=C	x	-1	0	1	-1
COc1ccc(C(=O)COC(=O)Cc2c[nH]c3ccccc23)c(OC)c1	-1	-2	-2	0	-1
c1ccc(-c2cc3ccccc3cn2)cc1	3	6.2*	2	10	1
COc1ccc(C(=O)Cc2ccccc2C(=O)O)cc1	3	0	0	2	-1
Cc1ccc2nc(-c3ccc(SCC(=O)Nc4nnc(C)s4)nc3)[nH]c2c1	3	5.7*	4.3*	8	0
O=C1NCCCCC1NS(=O)(=O)c1ccc(Cl)cc1 (centres undefined)	0	2	-1	-2	-1
CCCC(=O)Nc1cc(Cl)ccc1C	6.5*	1	0	0	-2
O=C(O)c1cccc(Cn2c(Cl)c(/C=N/NC(=O)c3ccc(O)cc3)sc2=O)c1	4.6*	0	0	-4	-1
N/C(=N\OCc1ccccc1)c1nonc1N	1	2	2	11*	-1
O=C1Nc2ccccc2/C1=C\C(=O)c1ccccc1	-2	-1	-1	-2	-1
O=C(c1ccccc1F)N1CCN(c2ccc([N+](=O)[O-])c(N3CCOCC3)c2)CC1	5.8*	0	-1	3	-1
COc1ccc(C(=O)N=c2sccn2C)cc1	2	2	2	5	0
CC(=O)c1ccc(N=C2C(=O)Nc3ccccc32)cc1	-2	-1	0	5	-1
O=C(NCCO)c1nc2ccccc2s1	0	4	0	1	1.0*
C(=N\N=C\c1ccccc1)/c1ccccc1	5.0*	-1	1	2	0
COC(=O)C(NC(C)=O)(Nc1ccc(C)cn1)C(F)(F)F (centres undefined)	4.2*	3	0	1	-1
COCCC(=O)N1CCC(C(=O)Nc2ccc(Oc3ccccc3)nc2)CC1	0	5.8*	0	3	-1
CC(=O)Nc1nc(-c2ccc3c(c2)CCO3)cs1	0	2	0	11*	-1
COc1ccc(-c2csc3ncnc(N4CCN(c5ccccc5[N+](=O)[O-])CC4)c23)cc1	-1	x	x	x	x
CCN(CC)C(=O)CC[C@H]1CC[C@]2(CCCN(C(=O)C3CCCC3)C2)O1	x	-1	0	5	-1
Cc1cnc(NC(=O)CCc2ccccc2)s1	-2	-1	-1	6	-1

Compound activity: PubChem BioAssay, The Scripps Research Institute Molecular Screening Center
